About 27,000 (9.3%) of roughly 290,000 compounds were called active. Shown is part of a subset that was picked to be rich in actives. Values without a mark were called inactive. No stated cut-off is given here; in the data, active means inhibition mostly above about 28% (no sharp cut-off); inactive means mostly below about 43%. Where a SMILES comes first, the peptide text is derived from it.
Test: A qHTS for Small Molecule Inhibitors of Shiga Toxin; further: 0% is about no effect
Conditions: Vero cells, Shiga toxin protein synthesis inhibition reporter; at 38.7 µM, active compounds read high

First: CC1CN(C(=O)CCC(=O)NC2CCN(Cc3ccccc3)CC2)c2ccccc2O1 (centres undefined)
Second: CCn1cc(CN2CCC(C(=O)Nc3cccc(-c4cccc(Cl)c4)c3)CC2)cn1
The inhibition of the first is higher: 10.3% for the first, -25.7% for the second.

Going from CC1CCN(Cc2nc(-c3ccc(Cl)cc3)no2)CC1 to COc1ccc(-c2noc(CSc3ccc(C)cc3)n2)cc1, the inhibition falls from 34.4% to 14.3%.

Compared with COCC1CCCN(Cc2cn[nH]c2-c2cc3ccccc3o2)C1 (centres undefined), COc1ccc(-c2nc(CS(=O)CC(=O)NCc3ccccc3)c(C)o2)cc1OC (centres undefined) is lower in inhibition: 56.9% for the first, -3.29% for the second.

First: CCCc1cc(=O)[nH]c(SCC(=O)Nc2sc3c(c2C#N)CCCC3)n1
Second: Cc1cc(C)c(NC(=O)CSc2nc3ccncc3[nH]2)c(C)c1
The inhibition of the first is higher: -2.72% for the first, -6.43% for the second.

Going from COc1ccc(C)cc1N(CC(=O)NC(C)c1ccccc1)S(C)(=O)=O (centres undefined) to COc1ccccc1CNS(=O)(=O)c1ccc(C)cc1, the inhibition rises from -6.92% to 11.5%.

Going from COc1ccc(Br)cc1C(=O)Nc1cccc(C)c1C to COc1ccc(CNc2cc(C)cc(C)c2)cc1OC, the inhibition falls from 26.5% to -14.7%.

Going from Cc1ccc(-c2nc3ccccc3[nH]2)cc1NC(=O)c1sc2ccccc2c1Cl to COc1ccccc1NC(=O)c1ccc2nc(N3C(=O)CCC3=O)sc2c1, the inhibition rises from -6.19% to 36%.

First: COC(=O)COc1ccc2c(c1C)O/C(=C\c1ccco1)C2=O
Second: Cc1c(CCC(=O)O)c(=O)oc2c(C)c(OCc3ccccc3Cl)ccc12
The inhibition of the first is higher: 15% for the first, -3.03% for the second.

First: Cc1ccc(/C=C2/SC(=S)N(CCC(=O)NCCCN3CCOCC3)C2=O)cc1
Second: Cc1ccc2c(c1)N(CC(=O)N1CCC(O)CC1)C(=O)CO2
The inhibition of the first is higher: 21.5% for the first, 1.8% for the second.

Compared with CCOC(=O)N1CCN(CC(=O)Nc2cc(C)nn2-c2nc3ccccc3s2)CC1, Cc1nn(CC(=O)N2CCCCC2)c(=O)c2nn(-c3ccccc3)c(C)c12 is higher in inhibition: -4.88% for the first, -2.2% for the second.

Going from COc1ccc2[nH]c(=O)c(CN(Cc3cccnc3)S(=O)(=O)c3ccccc3F)cc2c1 to COc1ccc(N(Cc2cc3cc(OC)ccc3[nH]c2=O)S(C)(=O)=O)cc1, the inhibition falls from -10.7% to -19.8%.

First: C/C(CC(=O)NCc1ccc(Cl)cc1)=N\NC(=O)COc1ccc(C)cc1Br
Second: COc1ccccc1C(=O)COC(=O)CNS(=O)(=O)c1ccc(NC(C)=O)cc1
The inhibition of the first is higher: 2.05% for the first, -27.5% for the second.

Going from CC(=O)Nc1ccc(NC(=O)c2sc3nc4c(c(-c5ccc(C)cc5)c3c2N)CCC4)cc1 to Cc1cccc(NC(=O)c2sc3nc4c(c(-c5ccco5)c3c2N)CCC4)c1, the inhibition rises from -4.09% to -3.76%.

First: CN(Cc1ccc(F)cc1)C(=O)COc1ccc2ccccc2c1
Second: CN(Cc1ccccc1)C(=O)c1ccc(COc2ccccc2)cc1
The inhibition of the first is higher: 26.4% for the first, 12.4% for the second.

Going from CCOc1ccc2nc(/N=C/c3nc(-c4ccccc4)oc3O)sc2c1 to Cc1cccc(N(C(=O)c2sc(C)nc2C)C(C(=O)NCC2CCCO2)c2ccccc2)c1 (centres undefined), the inhibition falls from -1.97% to -10.3%.

Going from COC(=O)C1[C@H]2SC(C)(C)C(C(=O)OC)N2C(=O)N1Cc1nc2ccccc2s1 (some centres undefined) to CCC1(CC)NC(=O)N(CC(=O)OCC(=O)NC(=O)c2ccccc2)C1=O, the inhibition rises from 5.52% to 19.1%.

Going from CC(C)OCCCNC(=S)N1CCC(C(=O)c2ccc3c(c2)OCCO3)CC1 to CC(=O)C1=C(C)NC(=O)NC1c1ccc2c(c1)OCO2 (centres undefined), the inhibition rises from -16.4% to 2.18%.

First: CCCc1nn(C)c2c(=O)[nH]c(-c3cc(S(N)(=O)=O)ccc3OCC)nc12
Second: CCCc1nc(-c2cc3cc(C)ccc3[nH]c2=O)no1
The inhibition of the first is lower: -4.47% for the first, -2.41% for the second.

Compared with COc1ccc(-c2noc(CN(C)S(=O)(=O)c3ccc(C)cc3)n2)cc1, Cc1ccc(-c2noc(CC(c3ccccc3)c3ccccc3)n2)cc1 is lower in inhibition: -3.7% for the first, -20.2% for the second.

Going from COc1ccc(CCNS(=O)(=O)c2cccc3cccnc23)cc1OC to NS(=O)(=O)c1cc(C(=O)NCCOc2ccccc2)c(Cl)cc1Cl, the inhibition falls from 18.1% to -6.15%.

Going from CC(=O)NC1CCN(CC(=O)Nc2nccs2)CC1 to CCCCNC(=O)c1ccccc1NC(=O)C1=C(C)OCCS1, the inhibition rises from -3.57% to 1.7%.

Compared with CN=C1S/C(=C\c2c(OC)cc(OC)cc2OC)C(=O)N1C, COc1ccccc1NC(=O)c1ccc(N2CC3CC(C2)c2cccc(=O)n2C3)c(NC(=O)c2cccnc2)c1 (centres undefined) is higher in inhibition: -8.5% for the first, 7.14% for the second.

Going from CC[C@H](C)[C@H](NC(=O)[C@H](Cc1cnc[nH]1)NC(=O)[C@@H](N)CCC(=O)O)C(=O)N1CCC[C@H]1C(=O)N[C@@H](C)C(=O)O (H-EHIPA-OH) to CC(CC(=O)Nc1ccc(F)cc1F)S(=O)(=O)c1ccc2c(c1)NC(=O)CO2 (centres undefined), the inhibition falls from -0.529% to -3.11%.

Compound CC1=C(C(=O)Nc2ccccc2)S(=O)(=O)CCO1 has an inhibition of 31.9%.

For COCC1CCCN(Cc2nc(-c3ccc4c(c3)OCO4)no2)C1 (centres undefined), the inhibition was 53.7% (active).
For COc1ccc(Br)cc1C(=O)NC(=S)Nc1cc(-c2nc3ccccc3[nH]2)ccc1C, the inhibition was 0% (active).
With COc1ccc(C2=NN(c3nc4ccccc4s3)C(=O)C2)cc1 the inhibition was 72.3% (active).
For Cc1ccc(NC(=O)c2sc3nc(N)c(C#N)cc3c2N)cc1, the inhibition was 63.4% (active).
For CN(Cc1ccccc1)C(=O)COc1ccccc1, the inhibition was 60.6% (active).
With CC(N=Cc1nc(-c2ccccc2)oc1O)c1ccccc1 (centres undefined) the inhibition was 54.4% (active).
With CCC1(CC)NC(=O)N(Cc2nc3ccccc3s2)C1=O the inhibition was 26.9% (active).
For COc1ccc(Cc2nc(-c3ccccn3)no2)cc1OC, the inhibition was 56.5% (active).
For COc1ccccc1Cc1nc(-c2ccc(C)cc2)no1, the inhibition was 57.4% (active).
With COc1ccc2[nH]c(=O)c(-c3noc(-c4ccc(F)cc4)n3)cc2c1 the inhibition was 69.3% (active).
With COc1ccc(-c2noc(-c3ccc(C)cc3)n2)cc1 the inhibition was 79% (active).
For CC1=C(C(=O)Nc2ccccc2)SCCO1, the inhibition was 52.1% (active).
